# Test results taken from PMC7862700, “An all-to-all approach to the identification of sequence-specific readers for epigenetic DNA modifications on cytosine”.
# Experiments:
# Experiment in all cases: DAPPL (digital affinity profiling via proximity ligation, sequencing); 10 mM Tris-HCl pH 7.5, 50 mM NaCl, 1 mM DTT, 4% glycerol, room temperature, 30 min; GST-TFs on glutathione beads, 16-mer random dsDNA library, 0.1% formaldehyde crosslink after washing; high values mean tight binding
# FLI1 = molecular target: T1, FLI1 (Homo sapiens, UniProt Q01543 1-452); settings: protein: recombinant; tags: N-terminal GST; dsDNA, one strand shown
# T1 sequence: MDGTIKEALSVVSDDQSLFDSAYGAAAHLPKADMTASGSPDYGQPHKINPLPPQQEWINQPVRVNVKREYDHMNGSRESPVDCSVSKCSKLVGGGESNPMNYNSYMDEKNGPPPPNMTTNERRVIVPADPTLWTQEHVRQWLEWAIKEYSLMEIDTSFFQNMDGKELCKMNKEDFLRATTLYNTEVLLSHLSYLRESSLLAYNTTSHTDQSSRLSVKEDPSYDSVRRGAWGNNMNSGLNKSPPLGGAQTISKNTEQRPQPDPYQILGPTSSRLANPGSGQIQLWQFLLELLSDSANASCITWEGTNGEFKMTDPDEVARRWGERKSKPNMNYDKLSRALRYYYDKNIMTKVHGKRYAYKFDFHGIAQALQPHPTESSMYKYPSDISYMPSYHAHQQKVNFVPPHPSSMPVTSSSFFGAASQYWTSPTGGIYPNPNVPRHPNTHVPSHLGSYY
# Method in brief: (§1)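 A tag-only sample was pooled with DNA-barcoded human transcription factors that had been expressed in yeast as GST fusions and captured on glutathione beads. The pools were incubated for 30 min at room temperature with 200 nmole of a random double-stranded 16-mer DNA library in Tris/NaCl/DTT/glycerol buffer, then washed, crosslinked with 0.1% formaldehyde, proximity-ligated (BsaI/T4 ligase, 1 h, 37 °C), PCR-amplified and sequenced on an Illumina NextSeq500. Binding signal is each hexamer's read frequency for a factor divided by its frequency for the tag-only sample.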
# ELK1 = molecular target: T2, ELK1 (Homo sapiens, UniProt P19419 1-428); settings: protein: recombinant; tags: N-terminal GST; dsDNA, one strand shown
# T2 sequence: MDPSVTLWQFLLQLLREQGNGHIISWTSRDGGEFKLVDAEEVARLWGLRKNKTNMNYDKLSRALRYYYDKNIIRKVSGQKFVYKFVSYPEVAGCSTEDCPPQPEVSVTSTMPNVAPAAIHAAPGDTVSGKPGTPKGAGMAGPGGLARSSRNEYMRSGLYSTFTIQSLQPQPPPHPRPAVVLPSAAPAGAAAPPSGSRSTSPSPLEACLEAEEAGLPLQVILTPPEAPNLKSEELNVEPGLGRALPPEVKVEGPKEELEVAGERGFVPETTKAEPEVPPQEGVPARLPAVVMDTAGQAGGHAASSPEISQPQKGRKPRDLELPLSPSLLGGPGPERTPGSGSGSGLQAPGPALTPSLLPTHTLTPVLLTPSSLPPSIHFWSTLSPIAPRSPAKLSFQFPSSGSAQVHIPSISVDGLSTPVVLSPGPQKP
# Method in brief: as §1
# GABPA = molecular target: T3, GABPA (Homo sapiens, UniProt Q06546 1-454); settings: protein: recombinant; tags: N-terminal GST; dsDNA, one strand shown
# T3 sequence: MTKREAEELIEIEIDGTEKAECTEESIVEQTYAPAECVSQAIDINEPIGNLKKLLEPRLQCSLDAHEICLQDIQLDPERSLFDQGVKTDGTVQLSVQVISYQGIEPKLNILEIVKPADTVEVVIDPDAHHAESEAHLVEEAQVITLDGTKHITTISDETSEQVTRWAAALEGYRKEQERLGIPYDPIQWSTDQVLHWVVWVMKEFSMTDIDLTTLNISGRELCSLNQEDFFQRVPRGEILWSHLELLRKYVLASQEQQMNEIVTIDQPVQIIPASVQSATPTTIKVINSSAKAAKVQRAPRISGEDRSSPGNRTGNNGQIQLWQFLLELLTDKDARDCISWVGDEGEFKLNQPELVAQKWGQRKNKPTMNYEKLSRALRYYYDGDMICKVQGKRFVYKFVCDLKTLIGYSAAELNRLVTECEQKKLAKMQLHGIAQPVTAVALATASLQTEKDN
# Method in brief: as §1
# ERG = molecular target: T4, ERG (Homo sapiens, UniProt P11308 1-479); settings: protein: recombinant; tags: N-terminal GST; dsDNA, one strand shown
# T4 sequence: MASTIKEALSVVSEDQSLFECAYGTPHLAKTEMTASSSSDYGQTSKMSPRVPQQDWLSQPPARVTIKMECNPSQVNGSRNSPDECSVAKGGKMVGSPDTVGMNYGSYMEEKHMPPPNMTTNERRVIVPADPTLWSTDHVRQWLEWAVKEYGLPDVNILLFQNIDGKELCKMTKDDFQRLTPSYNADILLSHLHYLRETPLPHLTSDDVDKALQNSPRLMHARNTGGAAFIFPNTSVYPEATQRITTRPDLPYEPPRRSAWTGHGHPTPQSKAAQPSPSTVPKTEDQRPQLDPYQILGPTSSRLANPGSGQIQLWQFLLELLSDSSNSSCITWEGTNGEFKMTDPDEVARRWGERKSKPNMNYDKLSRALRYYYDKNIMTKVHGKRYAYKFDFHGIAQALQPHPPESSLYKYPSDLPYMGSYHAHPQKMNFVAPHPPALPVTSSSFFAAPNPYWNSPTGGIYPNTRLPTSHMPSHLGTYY
# Method in brief: as §1
# ELF1 = ELF1 (Homo sapiens, UniProt P32519 1-619); settings: protein: recombinant; tags: N-terminal GST; dsDNA, one strand shown
# Method in brief: as §1
# EHF = molecular target: T5, EHF (Homo sapiens, UniProt Q9NZC4 1-300); settings: protein: recombinant; tags: N-terminal GST; dsDNA, one strand shown
# T5 sequence: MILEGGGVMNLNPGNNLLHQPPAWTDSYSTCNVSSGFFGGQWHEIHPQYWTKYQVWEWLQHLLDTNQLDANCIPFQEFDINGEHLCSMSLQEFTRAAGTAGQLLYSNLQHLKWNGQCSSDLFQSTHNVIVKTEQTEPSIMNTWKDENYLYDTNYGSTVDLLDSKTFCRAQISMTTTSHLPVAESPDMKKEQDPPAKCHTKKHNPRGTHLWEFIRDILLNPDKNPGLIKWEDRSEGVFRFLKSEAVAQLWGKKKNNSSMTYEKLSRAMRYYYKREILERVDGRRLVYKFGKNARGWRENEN
# Method in brief: as §1
# SPI1 = SPI1 (Homo sapiens, UniProt P17947 1-270); settings: protein: recombinant; tags: N-terminal GST; dsDNA, one strand shown
# Method in brief: as §1
# SPIB = SPIB (Homo sapiens, UniProt Q01892 1-262); settings: protein: recombinant; tags: N-terminal GST; dsDNA, one strand shown
# Method in brief: as §1
# ELK3 = molecular target: T6, ELK3 (Homo sapiens, UniProt P41970 1-407); settings: protein: recombinant; tags: N-terminal GST; dsDNA, one strand shown
# T6 sequence: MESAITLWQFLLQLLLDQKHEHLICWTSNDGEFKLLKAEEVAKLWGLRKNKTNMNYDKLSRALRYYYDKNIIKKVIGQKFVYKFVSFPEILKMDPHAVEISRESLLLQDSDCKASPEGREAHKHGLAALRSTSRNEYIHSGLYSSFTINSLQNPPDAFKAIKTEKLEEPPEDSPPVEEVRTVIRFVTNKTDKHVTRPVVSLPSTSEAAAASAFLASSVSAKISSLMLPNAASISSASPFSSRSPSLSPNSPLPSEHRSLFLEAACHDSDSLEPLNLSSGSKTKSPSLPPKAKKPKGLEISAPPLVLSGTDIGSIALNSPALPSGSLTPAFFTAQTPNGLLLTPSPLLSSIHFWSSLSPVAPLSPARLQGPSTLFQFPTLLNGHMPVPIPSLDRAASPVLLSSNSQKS
# Method in brief: as §1
# FEV = molecular target: T7, FEV (Homo sapiens, UniProt Q99581 1-238); settings: protein: recombinant; tags: N-terminal GST; dsDNA, one strand shown
# T7 sequence: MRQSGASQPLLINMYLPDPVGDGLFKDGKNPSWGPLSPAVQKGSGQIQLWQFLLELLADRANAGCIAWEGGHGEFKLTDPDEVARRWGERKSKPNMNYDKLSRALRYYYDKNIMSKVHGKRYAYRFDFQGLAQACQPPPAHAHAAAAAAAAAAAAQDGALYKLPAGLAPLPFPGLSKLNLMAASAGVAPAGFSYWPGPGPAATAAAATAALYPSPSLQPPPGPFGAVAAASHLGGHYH
# Method in brief: as §1
# ETV5 = ETV5 (Homo sapiens, UniProt P41161 1-510); settings: protein: recombinant; tags: N-terminal GST; dsDNA, one strand shown
# Method in brief: as §1
# HSF1 = HSF1 (Homo sapiens, UniProt Q00613 1-529); settings: protein: recombinant; tags: N-terminal GST; chain copies: 3; dsDNA, one strand shown
# Method in brief: as §1
# SPIC = molecular target: T8, SPIC (Homo sapiens, UniProt Q8N5J4 1-248); settings: protein: recombinant; tags: N-terminal GST; dsDNA, one strand shown
# T8 sequence: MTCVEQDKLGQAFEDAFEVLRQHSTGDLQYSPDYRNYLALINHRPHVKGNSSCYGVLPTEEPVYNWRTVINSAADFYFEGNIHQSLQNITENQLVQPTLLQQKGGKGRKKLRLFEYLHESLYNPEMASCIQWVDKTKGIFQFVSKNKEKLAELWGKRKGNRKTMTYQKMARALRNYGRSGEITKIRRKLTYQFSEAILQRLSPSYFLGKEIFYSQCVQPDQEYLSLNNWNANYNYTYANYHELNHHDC
# Method in brief: as §1
# ELF4 = ELF4 (Homo sapiens, UniProt Q99607 1-663); settings: protein: recombinant; tags: N-terminal GST; dsDNA, one strand shown
# Method in brief: as §1
# ELK4 = molecular target: T9, ELK4 (Homo sapiens, UniProt P28324-2 1-405); settings: protein: recombinant; tags: N-terminal GST; dsDNA, one strand shown
# T9 sequence: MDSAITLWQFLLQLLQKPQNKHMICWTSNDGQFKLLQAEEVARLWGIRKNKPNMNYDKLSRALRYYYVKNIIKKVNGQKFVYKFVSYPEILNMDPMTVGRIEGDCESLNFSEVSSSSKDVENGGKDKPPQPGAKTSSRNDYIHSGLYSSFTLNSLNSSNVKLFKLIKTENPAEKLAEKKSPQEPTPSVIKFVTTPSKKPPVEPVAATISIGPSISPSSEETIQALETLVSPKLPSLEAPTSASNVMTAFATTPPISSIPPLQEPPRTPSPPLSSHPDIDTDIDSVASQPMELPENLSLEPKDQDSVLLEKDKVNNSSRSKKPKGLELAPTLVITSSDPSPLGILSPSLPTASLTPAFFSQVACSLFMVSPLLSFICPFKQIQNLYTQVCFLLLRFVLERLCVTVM
# Method in brief: as §1
# ETV2 = molecular target: T10, ETV2 (Homo sapiens, UniProt O00321 1-342); settings: protein: recombinant; tags: N-terminal GST; dsDNA, one strand shown
# T10 sequence: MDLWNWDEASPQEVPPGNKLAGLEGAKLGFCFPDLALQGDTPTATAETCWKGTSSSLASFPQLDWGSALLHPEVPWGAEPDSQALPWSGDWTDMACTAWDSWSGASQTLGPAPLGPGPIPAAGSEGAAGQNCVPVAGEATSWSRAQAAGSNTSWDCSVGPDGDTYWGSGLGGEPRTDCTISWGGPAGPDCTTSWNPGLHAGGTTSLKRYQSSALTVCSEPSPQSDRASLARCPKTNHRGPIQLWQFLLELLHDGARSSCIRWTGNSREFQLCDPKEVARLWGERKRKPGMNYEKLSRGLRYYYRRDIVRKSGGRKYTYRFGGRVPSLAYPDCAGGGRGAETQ
# Method in brief: as §1
# ELF3 = molecular target: T11, ELF3 (Homo sapiens, UniProt P78545 1-371); settings: protein: recombinant; tags: N-terminal GST; dsDNA, one strand shown
# T11 sequence: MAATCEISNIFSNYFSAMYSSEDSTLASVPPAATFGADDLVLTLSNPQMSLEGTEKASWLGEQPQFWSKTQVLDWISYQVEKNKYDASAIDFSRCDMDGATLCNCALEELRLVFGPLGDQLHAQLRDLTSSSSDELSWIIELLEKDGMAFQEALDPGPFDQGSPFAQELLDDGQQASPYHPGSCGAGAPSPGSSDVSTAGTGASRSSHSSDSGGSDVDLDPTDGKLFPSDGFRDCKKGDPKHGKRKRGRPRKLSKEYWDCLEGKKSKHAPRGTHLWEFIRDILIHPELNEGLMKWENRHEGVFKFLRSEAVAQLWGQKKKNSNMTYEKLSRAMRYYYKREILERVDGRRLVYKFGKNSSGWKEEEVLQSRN
# Method in brief: as §1
# CRX = CRX (Homo sapiens, UniProt O43186 1-299); settings: protein: recombinant; tags: N-terminal GST; dsDNA, one strand shown
# Method in brief: as §1
# ETV1 = ETV1 (Homo sapiens, UniProt P50549 1-477); settings: protein: recombinant; tags: N-terminal GST; dsDNA, one strand shown
# Method in brief: as §1
# Sequence of ETV1 (P50549 whole entry): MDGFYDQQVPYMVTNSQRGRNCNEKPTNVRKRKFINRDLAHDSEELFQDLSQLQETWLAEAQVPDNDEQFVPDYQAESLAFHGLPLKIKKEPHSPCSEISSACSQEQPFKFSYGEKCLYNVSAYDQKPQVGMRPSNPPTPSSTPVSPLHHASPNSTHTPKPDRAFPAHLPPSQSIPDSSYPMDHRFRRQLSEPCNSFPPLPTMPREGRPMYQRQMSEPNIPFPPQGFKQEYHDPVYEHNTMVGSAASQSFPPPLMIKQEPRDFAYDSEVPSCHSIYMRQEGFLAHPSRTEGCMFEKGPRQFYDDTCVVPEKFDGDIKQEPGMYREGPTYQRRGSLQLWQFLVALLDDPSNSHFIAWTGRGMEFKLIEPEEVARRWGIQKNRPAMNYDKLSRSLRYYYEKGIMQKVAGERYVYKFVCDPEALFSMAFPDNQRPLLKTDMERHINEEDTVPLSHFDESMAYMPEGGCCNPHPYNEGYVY
# Sequence of ELF1 (P32519 whole entry): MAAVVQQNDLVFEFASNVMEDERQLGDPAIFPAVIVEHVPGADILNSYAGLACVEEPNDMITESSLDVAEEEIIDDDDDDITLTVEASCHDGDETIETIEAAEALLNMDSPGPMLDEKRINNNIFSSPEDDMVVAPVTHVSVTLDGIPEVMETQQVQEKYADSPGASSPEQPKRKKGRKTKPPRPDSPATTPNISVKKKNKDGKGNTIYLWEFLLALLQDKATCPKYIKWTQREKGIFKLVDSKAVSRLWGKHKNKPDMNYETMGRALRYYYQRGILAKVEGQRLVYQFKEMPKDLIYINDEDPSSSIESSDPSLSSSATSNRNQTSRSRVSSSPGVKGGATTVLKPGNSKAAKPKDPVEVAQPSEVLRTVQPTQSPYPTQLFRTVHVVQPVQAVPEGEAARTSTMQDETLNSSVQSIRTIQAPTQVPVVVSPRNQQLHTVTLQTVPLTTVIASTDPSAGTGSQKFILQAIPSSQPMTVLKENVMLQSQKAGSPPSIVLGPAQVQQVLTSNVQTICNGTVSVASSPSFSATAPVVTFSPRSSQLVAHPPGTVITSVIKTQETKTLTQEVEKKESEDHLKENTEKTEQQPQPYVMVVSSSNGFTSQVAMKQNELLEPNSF
# Sequence of ETV5 (P41161 whole entry): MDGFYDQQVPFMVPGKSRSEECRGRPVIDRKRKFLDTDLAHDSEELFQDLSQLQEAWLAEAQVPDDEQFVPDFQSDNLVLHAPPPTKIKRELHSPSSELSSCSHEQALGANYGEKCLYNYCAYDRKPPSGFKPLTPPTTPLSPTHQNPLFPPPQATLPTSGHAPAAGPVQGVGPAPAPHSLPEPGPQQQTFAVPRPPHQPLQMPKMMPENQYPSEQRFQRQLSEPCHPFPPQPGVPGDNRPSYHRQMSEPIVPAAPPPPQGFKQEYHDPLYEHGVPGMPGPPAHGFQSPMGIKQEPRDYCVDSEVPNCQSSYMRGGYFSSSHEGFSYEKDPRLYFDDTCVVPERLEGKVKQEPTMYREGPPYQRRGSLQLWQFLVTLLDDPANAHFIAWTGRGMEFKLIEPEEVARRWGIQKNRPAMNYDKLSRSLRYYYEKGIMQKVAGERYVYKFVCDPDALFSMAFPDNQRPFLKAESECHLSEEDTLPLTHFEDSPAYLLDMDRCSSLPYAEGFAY
# Sequence of SPIB (Q01892 whole entry): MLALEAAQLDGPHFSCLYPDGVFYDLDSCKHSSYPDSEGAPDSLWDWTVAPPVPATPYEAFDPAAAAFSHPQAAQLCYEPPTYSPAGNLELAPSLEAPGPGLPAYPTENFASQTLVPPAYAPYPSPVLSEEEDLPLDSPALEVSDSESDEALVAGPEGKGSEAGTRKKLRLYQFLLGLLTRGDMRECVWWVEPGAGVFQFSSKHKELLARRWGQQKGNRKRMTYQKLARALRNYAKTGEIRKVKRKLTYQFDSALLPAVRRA
# Sequence of CRX (O43186 whole entry): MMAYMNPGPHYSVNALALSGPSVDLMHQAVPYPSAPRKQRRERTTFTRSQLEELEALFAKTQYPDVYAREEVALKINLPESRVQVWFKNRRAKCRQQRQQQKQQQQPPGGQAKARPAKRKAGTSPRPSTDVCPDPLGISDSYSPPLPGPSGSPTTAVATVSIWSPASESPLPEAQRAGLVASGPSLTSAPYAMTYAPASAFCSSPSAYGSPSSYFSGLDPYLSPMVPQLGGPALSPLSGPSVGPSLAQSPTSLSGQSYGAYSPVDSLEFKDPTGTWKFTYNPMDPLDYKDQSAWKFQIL
# Sequence of ELF4 (Q99607 whole entry): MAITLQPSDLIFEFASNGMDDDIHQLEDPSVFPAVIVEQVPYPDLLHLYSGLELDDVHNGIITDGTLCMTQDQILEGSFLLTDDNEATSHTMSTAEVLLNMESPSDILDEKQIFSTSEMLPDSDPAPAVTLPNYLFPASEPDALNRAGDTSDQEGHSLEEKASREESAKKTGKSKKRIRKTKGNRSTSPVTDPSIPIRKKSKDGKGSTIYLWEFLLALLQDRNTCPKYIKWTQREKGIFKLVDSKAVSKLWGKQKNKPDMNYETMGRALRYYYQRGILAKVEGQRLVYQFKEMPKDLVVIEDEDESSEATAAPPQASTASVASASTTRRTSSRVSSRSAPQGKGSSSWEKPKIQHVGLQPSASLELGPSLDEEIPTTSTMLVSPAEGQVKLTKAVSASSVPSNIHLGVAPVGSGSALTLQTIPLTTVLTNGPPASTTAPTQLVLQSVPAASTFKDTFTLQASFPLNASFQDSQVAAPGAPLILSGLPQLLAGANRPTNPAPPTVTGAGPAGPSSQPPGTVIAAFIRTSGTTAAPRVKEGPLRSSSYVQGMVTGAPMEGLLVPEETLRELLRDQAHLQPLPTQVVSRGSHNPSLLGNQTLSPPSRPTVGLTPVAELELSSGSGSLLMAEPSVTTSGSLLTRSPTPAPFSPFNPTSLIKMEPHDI
# Sequence of HSF1 (Q00613 whole entry): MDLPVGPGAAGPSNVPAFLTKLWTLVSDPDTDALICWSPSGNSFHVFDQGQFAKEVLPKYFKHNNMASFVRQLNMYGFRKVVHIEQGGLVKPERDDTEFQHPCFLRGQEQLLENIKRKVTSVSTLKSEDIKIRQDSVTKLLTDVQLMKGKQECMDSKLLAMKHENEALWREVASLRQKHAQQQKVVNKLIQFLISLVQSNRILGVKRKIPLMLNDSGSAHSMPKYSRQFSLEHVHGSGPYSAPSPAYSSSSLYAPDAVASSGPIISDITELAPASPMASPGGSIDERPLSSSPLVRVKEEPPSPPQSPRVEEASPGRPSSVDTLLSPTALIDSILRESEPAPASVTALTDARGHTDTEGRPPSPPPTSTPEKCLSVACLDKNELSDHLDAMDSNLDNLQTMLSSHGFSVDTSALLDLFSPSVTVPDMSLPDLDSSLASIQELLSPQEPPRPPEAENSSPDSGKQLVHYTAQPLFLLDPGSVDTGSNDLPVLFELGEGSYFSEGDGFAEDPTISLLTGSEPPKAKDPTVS
sequence,measurement,setting,value
CGTTCT,binding signal,FLI1,"1.37 fold enrichment (6-mer frequency, TF over GST control)"
same,binding signal,ELK1,"1.41 fold enrichment (6-mer frequency, TF over GST control)"
same,binding signal,GABPA,"1.44 fold enrichment (6-mer frequency, TF over GST control)"
same,binding signal,ERG,"1.55 fold enrichment (6-mer frequency, TF over GST control)"
same,binding signal,ELF1,"1.5 fold enrichment (6-mer frequency, TF over GST control)"
same,binding signal,EHF,"1.3 fold enrichment (6-mer frequency, TF over GST control)"
same,binding signal,SPI1,"1.39 fold enrichment (6-mer frequency, TF over GST control)"
same,binding signal,SPIB,"1.43 fold enrichment (6-mer frequency, TF over GST control)"
same,binding signal,ELK3,"1.52 fold enrichment (6-mer frequency, TF over GST control)"
same,binding signal,FEV,"1.45 fold enrichment (6-mer frequency, TF over GST control)"
same,binding signal,ETV5,"1.45 fold enrichment (6-mer frequency, TF over GST control)"
same,binding signal,HSF1,"2.27 fold enrichment (6-mer frequency, TF over GST control)"
same,binding signal,SPIC,"1.45 fold enrichment (6-mer frequency, TF over GST control)"
same,binding signal,ELF4,"1.47 fold enrichment (6-mer frequency, TF over GST control)"
same,binding signal,ELK4,"1.43 fold enrichment (6-mer frequency, TF over GST control)"
same,binding signal,ETV2,"1.39 fold enrichment (6-mer frequency, TF over GST control)"
same,binding signal,ELF3,"1.4 fold enrichment (6-mer frequency, TF over GST control)"
same,binding signal,CRX,"1.49 fold enrichment (6-mer frequency, TF over GST control)"
same,binding signal,ETV1,"1.37 fold enrichment (6-mer frequency, TF over GST control)"
